Article PMC5540273 (PLoS ONE, 2017)

Legend:
Details in all cases: concentration: 1 μM, replicates: in singlicate; n = 1
SBK1 = test system: SBK1
SGK2 = test system: SGK2
SGK3 = test system: SGK3
SGK = test system: SGK
SIK2 = test system: SIK2
SIK = test system: SIK
SLK = test system: SLK
SNARK = test system: T1, SNARK
T1 construct: gene NUAK2

SNRK = test system: SNRK
SRC = test system: SRC
SRMS = test system: SRMS
SRPK1 = test system: SRPK1
SRPK2 = test system: SRPK2
SRPK3 = test system: SRPK3
STK16 = test system: STK16
STK33 = test system: STK33
STK35 = test system: STK35
STK36 = test system: STK36
STK39 = test system: STK39
SYK = test system: SYK
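Note: KINOMEscan kinase panel screen.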

| Compound | %Inh (SBK1) | %Inh (SGK2) | %Inh (SGK3) | %Inh (SGK) | %Inh (SIK2) | %Inh (SIK) | %Inh (SLK) | %Inh (SNARK) | %Inh (SNRK) | %Inh (SRC) | %Inh (SRMS) | %Inh (SRPK1) | %Inh (SRPK2) | %Inh (SRPK3) | %Inh (STK16) | %Inh (STK33) | %Inh (STK35) | %Inh (STK36) | %Inh (STK39) | %Inh (SYK) |
| --- | --- | --- | --- | --- | --- | --- | --- | --- | --- | --- | --- | --- | --- | --- | --- | --- | --- | --- | --- | --- |
| COc1ccc(Nc2nccc(N3CCC(NC(=O)Nc4ccc5c(c4)OCO5)C3)n2)cc1 (centres unmarked) [GSK1379745] | 21% | 6% | 6% | 1% | 0% | 6% | 27% | 8% | 0% | 22% | 0% | 29% | 3% | 17% | 0% | 3% | 8% | 0% | 17% | 40% |
| Cc1cc(N2CCC(NS(=O)(=O)c3ccc(F)cc3)CC2)nc(Nc2cccc(C#N)c2)n1.O=C(O)C(F)(F)F [GSK1653537] | 0% | 0% | 0% | 0% | 0% | 0% | 13% | 0% | 0% | 5% | 0% | 15% | 0% | 18% | 0% | 0% | 0% | 0% | 1% | 19% |
| CSc1nn2c(=O)cc(N3CCOCC3)nc2n1Cc1cccc(Cl)c1Cl [GSK2347225] | 6% | 8% | 1% | 0% | 72% | 13% | 18% | 8% | 0% | 26% | 0% | 13% | 0% | 0% | 14% | 3% | 65% | 28% | 0% | 30% |
| OCCOCCn1ccc2ncnc(Nc3ccc(Oc4cccc(Cl)c4)c(Cl)c3)c21 | 0% | 0% | 0% | 0% | 0% | 0% | 39% | 0% | 0% | 0% | 0% | 0% | 0% | 0% | 0% | 0% | 0% | 0% | 0% | 26% |
| Cc1ccc(O)cc1Nc1cc(C(F)(F)F)nc2ccc(-c3ccncc3)cc12 [GW630823] | 0% | 3% | 0% | 14% | 11% | 4% | 26% | 0% | 0% | 18% | 0% | 7% | 0% | 0% | 28% | 24% | 0% | 0% | 0% | 8% |
| Nc1nc(-c2ccc3c(N)n[nH]c3c2)cc(N2CCC[C@@H](C(=O)Nc3ccccc3)C2)n1.O=C(O)C(F)(F)F.O=C(O)C(F)(F)F [GSK2288359] | 0% | 0% | 8% | 0% | 0% | 0% | 0% | 21% | 0% | 0% | 0% | 34% | 0% | 25% | 18% | 0% | 0% | 0% | 1% | 0% |
| COc1ccc(-c2oc3ncnc(N)c3c2-c2ccc(OC)cc2)cc1 [SB-589132] | 0% | 5% | 0% | 9% | 2% | 1% | 20% | 0% | 0% | 40% | 6% | 30% | 53% | 0% | 57% | 0% | 0% | 0% | 24% | 20% |
| O=C(Nc1ccccc1)Nc1ccc(Oc2ccc3nccn3n2)cc1 | 0% | 0% | 3% | 0% | 0% | 0% | 20% | 0% | 0% | 0% | 3% | 28% | 16% | 16% | 0% | 9% | 0% | 0% | 0% | 6% |
| CC(=O)Nc1n[nH]c2ncc(-c3ccccc3)cc12 [SB-548492] | 4% | 9% | 14% | 20% | 12% | 14% | 20% | 3% | 1% | 0% | 25% | 25% | 0% | 20% | 26% | 0% | 10% | 12% | 0% | 2% |
| Fc1cccc(COc2ccc(Nc3ncnc4cc[nH]c34)cc2Cl)c1 | 52% | 26% | 40% | 23% | 0% | 15% | 34% | 36% | 21% | 16% | 0% | 8% | 7% | 33% | 20% | 15% | 0% | 33% | 9% | 32% |
